Reference: PubChem BioAssay (Tox21)
Records with an inconclusive call do not appear. Where a call stands in place of a potency, no number is given. Values without a mark were called inactive. Calls of active or inactive are those of the source. Unless noted, the call rests on the fitted dose curve; in most records, active means well fitted curve in the direction sought with a large enough effect in the repeat runs; inconclusive means weak or mixed curves; inactive means no such curve, though single readings can be large; an effect the other way counts as inactive or inconclusive.

Legend:
[1] = biological target: Retinoic acid receptor RXR-alpha (Homo sapiens) (UniProt P19793); experiment: qHTS assay to identify small molecule agonists of the RXR signaling pathway (AID 1159527; calls by dose curve; further: nearly all actives have a fitted effect of over 35% in size)
Sequence of Retinoic acid receptor RXR-alpha (Homo sapiens) (P19793 whole entry, looked up): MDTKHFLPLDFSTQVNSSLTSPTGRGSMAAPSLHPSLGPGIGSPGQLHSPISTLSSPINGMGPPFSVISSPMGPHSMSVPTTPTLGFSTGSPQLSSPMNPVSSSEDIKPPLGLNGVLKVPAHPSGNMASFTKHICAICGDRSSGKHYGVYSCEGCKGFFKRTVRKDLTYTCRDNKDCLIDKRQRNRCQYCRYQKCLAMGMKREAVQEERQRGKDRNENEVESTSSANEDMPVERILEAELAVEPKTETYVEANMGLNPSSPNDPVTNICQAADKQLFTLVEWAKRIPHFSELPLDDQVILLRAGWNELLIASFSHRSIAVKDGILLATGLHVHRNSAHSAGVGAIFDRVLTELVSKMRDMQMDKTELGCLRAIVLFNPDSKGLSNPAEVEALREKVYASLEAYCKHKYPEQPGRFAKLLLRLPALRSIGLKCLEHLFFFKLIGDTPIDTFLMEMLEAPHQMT
Outline: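 Reporter activation is measured as beta-lactamase activity via FRET substrate cleavage (emission 460/530 nm) in HEK 293T cells expressing an RXR-alpha-driven bla construct, following 16 hr compound exposure at 37 C.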

[2] = qHTS assay to identify small molecule agonists of the RXR signaling pathway - cell viability counter screen (AID 1159529); further: series mostly up to about 77 µM; nearly all actives have a fitted effect of over 50% in size
Outline: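 Tox21 10K compounds were tested for cytotoxicity against GeneBLAzer RXR-alpha HEK 293T cells grown in 2% charcoal-stripped FBS. Exposure lasted 16 hr at 37 C, 5% CO2; viability read by CellTiter-Glo luminescence.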

[3] = qHTS assay to identify small molecule antagonists of the retinoid acid receptor (RAR) signaling pathway - cell viability counter screen (AID 1159551); further: nearly all actives have a fitted effect of over 35% in size
Outline: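 Viability of C3RL4 cells is quantified from ATP by luminescence after 6 h treatment at 37 C with compounds and 1 uM retinol.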

[4] = qHTS assay to identify small molecule antagonists of the estrogen related receptor (ERR) signaling pathway from Tox21 library - cell viability counter screen (AID 1224834); further: nearly all actives have a fitted effect of over 30% in size
Outline: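 In this quantitative HTS format, ERR cells receive compounds in DMSO and are incubated for 17.5 h at 37 C. Live-cell protease activity is then detected with CellTiter-Fluor.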

[5] = biological target: Luciferin 4-monooxygenase (Photinus pyralis) (UniProt P08659); experiment: qHTS assay to identify small molecule inhibitors of firefly luciferase (AID 1224835); further: series mostly up to about 120 µM; nearly all actives have a fitted effect of over 25% in size
Sequence of Luciferin 4-monooxygenase (Photinus pyralis) (P08659 whole entry, looked up): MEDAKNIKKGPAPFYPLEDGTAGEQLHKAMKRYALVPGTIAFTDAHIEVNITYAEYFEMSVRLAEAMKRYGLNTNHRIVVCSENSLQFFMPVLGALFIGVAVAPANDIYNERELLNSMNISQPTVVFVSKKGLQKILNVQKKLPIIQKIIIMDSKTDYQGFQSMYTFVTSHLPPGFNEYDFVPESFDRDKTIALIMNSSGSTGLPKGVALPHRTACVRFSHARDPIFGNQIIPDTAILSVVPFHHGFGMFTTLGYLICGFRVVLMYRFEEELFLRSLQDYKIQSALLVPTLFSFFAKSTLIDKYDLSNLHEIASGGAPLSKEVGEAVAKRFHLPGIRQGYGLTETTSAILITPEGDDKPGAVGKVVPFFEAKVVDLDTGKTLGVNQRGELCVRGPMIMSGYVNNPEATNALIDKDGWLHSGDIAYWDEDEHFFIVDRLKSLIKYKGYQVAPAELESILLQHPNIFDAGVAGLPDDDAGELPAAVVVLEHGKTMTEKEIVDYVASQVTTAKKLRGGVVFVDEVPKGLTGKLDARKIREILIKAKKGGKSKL
Outline: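 Quantitative HTS format; KM concentrations of both substrates. Purified P. pyralis FLuc activity quantified from luminescence images.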

[6] = qHTS assay to identify small molecule agonists of the constitutive androstane receptor (CAR) signaling pathway - cell viability counter screen (AID 1224836); further: series mostly up to about 92 µM; nearly all actives have a fitted effect of over 45% in size
Outline: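 Fluorescence from CellTiter-Fluor indicates live cells after 23 h exposure. The human hepatoma line expresses hCAR and a CYP2B6-2.2kb reporter. Incubation medium contains 0.75 uM PK11195 (final).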

[7] = qHTS assay to identify small molecule antagonists of the constitutive androstane receptor (CAR) signaling pathway - cell viability counter screen (AID 1224837); further: series mostly up to about 92 µM; nearly all actives have a fitted effect of over 45% in size
Outline: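 In quantitative HTS format, compounds at 15 concentrations were applied to HepG2 cells double-transfected with hCAR and CYP2B6-2.2kb under 50 nM CITCO stimulation; live-cell protease activity was read after 23 hr via CellTiter-Fluor.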

[8] = biological target: Nuclear receptor subfamily 1 group I member 3 (Homo sapiens) (UniProt Q14994); experiment: qHTS assay to identify small molecule antagonists of the constitutive androstane receptor (CAR) signaling pathway (AID 1224838); further: nearly all actives have a fitted effect of over 40% in size
Sequence of Nuclear receptor subfamily 1 group I member 3 (Homo sapiens) (Q14994 whole entry, looked up): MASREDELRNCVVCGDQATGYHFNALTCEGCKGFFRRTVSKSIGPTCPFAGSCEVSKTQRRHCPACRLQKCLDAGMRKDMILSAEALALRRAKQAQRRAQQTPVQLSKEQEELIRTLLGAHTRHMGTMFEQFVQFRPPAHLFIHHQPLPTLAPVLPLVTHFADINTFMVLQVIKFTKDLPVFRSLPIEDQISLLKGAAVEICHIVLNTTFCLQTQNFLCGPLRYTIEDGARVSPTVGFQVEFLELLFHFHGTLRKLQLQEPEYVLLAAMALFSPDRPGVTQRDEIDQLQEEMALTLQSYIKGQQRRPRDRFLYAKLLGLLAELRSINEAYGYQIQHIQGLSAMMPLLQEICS
Outline: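 CITCO-stimulated (50 nM final) HepG2 cells stably transfected with hCAR and CYP2B6-2.2kb luciferase were exposed to compounds at 15 concentrations for 24 h at 37 C/5% CO2. A luciferase reagent was added and luminescence recorded after 30 min.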

[9] = biological target: Nuclear receptor subfamily 1 group I member 3 (Homo sapiens) (UniProt Q14994); experiment: qHTS assay to identify small molecule agonists of the constitutive androstane receptor (CAR) signaling pathway (AID 1224839);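 further: HepG2 cells stably carrying human CAR and a CYP2B6 luciferase reporter; series mostly up to about 92 µM; nearly all actives have a fitted effect of over 15% in size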
Outline: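 Stable hCAR/CYP2B6-2.2kb HepG2 line in DMEM with 10% FBS; compounds (15 concentrations) and 0.75 uM PK11195 final, 24 h at 37 C/5% CO2, then ONE-Glo luminescence after 30 min.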

[10] = qHTS assay to identify small molecule antagonists of the estrogen related receptor signaling pathway with the pleiotropic PPARgamma coactivator (PGC) from Tox21 10K library - cell viability counter screen (AID 1224840; active means well fitted cell-killing curve with a large enough effect in the repeat runs, not every such curve was filed as active; further: nearly all actives have a fitted effect of over 40% in size)
Outline: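 Viability counter screen, PGC/ERR cells: 17.5 h compound exposure at 37 C, CellTiter-Fluor fluorescence endpoint.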

[11] = qHTS assay to identify small molecule antagonists of the estrogen related receptor signaling pathway with the pleiotropic PPARgamma coactivator (PGC) from Tox21 10K library (AID 1224841; call rule not given here; further: actives are mostly falling curves and most rising ones were filed inactive; nearly all actives have a fitted effect of over 50% in size; further: potency means the concentration at half of the fitted maximal effect)
Outline: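 In the PGC/ERR line, DMSO solutions of test chemicals are pin-delivered to 2,000 cells/well six hours after dispensing. Following eighteen hours' incubation, One-Glo reagent is added and luminescence recorded.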

[12] = qHTS assay to identify small molecule agonists of the estrogen related receptor signaling pathway with the pleiotropic PPARgamma coactivator (PGC) from Tox21 10K library (AID 1224842); further: nearly all actives have a fitted effect of over 15% in size
Outline: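 PGC/ERR reporter cells (NTP line) were seeded 2,000 per well, rested 6 h at 37 C/5% CO2, then pin-dosed with compounds in DMSO for 18 h at 37 C; luciferase read by One-Glo luminescence after 30 min at room temperature.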

| Compound | Potency [1] | Potency [2] | outcome [3] | Potency [4] | Potency [5] | outcome [6] | outcome [7] | Potency [8] | Potency [9] | outcome [10] | Potency [11] | Potency [12] |
| --- | --- | --- | --- | --- | --- | --- | --- | --- | --- | --- | --- | --- |
| CCCC(=O)O[C@]1(C(=O)CCl)[C@@H](C)C[C@H]2[C@@H]3CCC4=CC(=O)C=C[C@]4(C)[C@@]3(F)C(=O)C[C@@]21C | inactive | inactive | inactive | inactive | inactive | inactive | inactive | inactive | inactive | inactive | – | – |
| CC(C)[N+](C)(C)CC(O)COc1cccc2ccccc12 (stereo not drawn) | inactive | inactive | inactive | inactive | inactive | inactive | inactive | inactive | inactive | inactive | – | – |
| Cn1cnc2c(=O)[nH]c(N)nc21 | inactive | inactive | inactive | inactive | inactive | inactive | inactive | inactive | inactive | inactive | – | – |
| CC/C=C\C#N | inactive | inactive | inactive | inactive | inactive | inactive | inactive | inactive | inactive | inactive | – | – |
| Cc1ccc(Nc2ccc(O)c3c2C(=O)c2ccccc2C3=O)cc1 | inactive | inactive | inactive | inactive | inactive | inactive | inactive | inactive | inactive | inactive | – | – |
| CC(C)CCCC(C)CCCC(C)CCCCC(C)CCCC(C)CCCC(C)C (stereo not drawn) | inactive | inactive | inactive | inactive | inactive | inactive | inactive | inactive | inactive | inactive | – | – |
| CCCCOCC(C)OCC(C)O (stereo not drawn) | inactive | inactive | inactive | inactive | inactive | inactive | inactive | inactive | inactive | inactive | – | – |
| CCN1CCN(c2cc3c(cc2F)c(=O)c(C(=O)O)cn3C2CC2)CC1 | inactive | inactive | inactive | inactive | inactive | inactive | inactive | – | inactive | inactive | – | – |
| C=CCSCC1Nc2cc(Cl)c(S(N)(=O)=O)cc2S(=O)(=O)N1 (stereo not drawn) | inactive | inactive | inactive | inactive | inactive | inactive | inactive | – | inactive | inactive | – | – |
| CC(C)CCOC(=O)CC(C)C | inactive | inactive | inactive | inactive | inactive | inactive | inactive | inactive | inactive | inactive | – | – |
| C[C@H](O)C(=O)Nc1c(I)c(C(=O)NC(CO)CO)c(I)c(C(=O)NC(CO)CO)c1I | inactive | inactive | inactive | inactive | inactive | inactive | inactive | inactive | inactive | inactive | – | – |
| Nc1nc(F)nc2c1ncn2[C@@H]1O[C@H](CO)[C@@H](O)[C@@H]1O | inactive | inactive | inactive | inactive | inactive | inactive | inactive | – | inactive | inactive | – | – |
| NC(=O)CCCCC1CCSS1 (stereo not drawn) | inactive | inactive | inactive | inactive | inactive | inactive | inactive | inactive | inactive | inactive | – | – |
| CN(C)CCn1nnnc1SCC1=C(C(=O)O)N2C(=O)[C@@H](NC(=O)Cc3csc(N)n3)[C@H]2SC1 | inactive | inactive | inactive | inactive | inactive | inactive | inactive | – | inactive | inactive | – | – |
| COc1cccc(OC)c1 | inactive | inactive | inactive | inactive | inactive | inactive | inactive | inactive | inactive | inactive | – | – |
| CCN(CC)S(=O)(=O)c1ccc(C(=O)O)cc1 | inactive | inactive | inactive | inactive | inactive | inactive | inactive | – | inactive | inactive | – | – |
| c1ccc2cnncc2c1 | inactive | inactive | inactive | inactive | inactive | inactive | inactive | – | – | inactive | 27.4 µM (active) | inactive |
| CC(C)[C@H](N)C(=O)OCCOCn1cnc2c(=O)[nH]c(N)nc21 | inactive | inactive | inactive | inactive | inactive | inactive | inactive | – | – | inactive | – | – |
| O=C(O)c1ccccc1-c1ccc(C(F)(F)F)cc1 | inactive | inactive | inactive | inactive | inactive | inactive | inactive | – | – | inactive | – | – |
| COC(C(=O)O)c1ccccc1 (stereo not drawn) | inactive | inactive | inactive | inactive | inactive | inactive | inactive | – | inactive | inactive | – | – |
| CCCCCCCCCCCCCCCCCC(=O)OCCCCCCCCCCCCCC(C)C | inactive | inactive | inactive | inactive | inactive | inactive | inactive | – | – | inactive | – | – |
| C=C(C)[C@@H]1CCC2=CC(=O)C[C@@H](C)[C@]2(C)C1 | inactive | inactive | inactive | inactive | inactive | inactive | inactive | – | – | inactive | inactive | inactive |
